In the supplement of paper PMC10849652:
Targets with a hit are over-represented here; the source holds about 8,800 in all. About 0.5% of all pairs of compound and target were hits. Unmarked numbers belong to inactive results.

Legend:
Test in all cases: log2 fold change, soluble protein after heating vs DMSO (PISA); higher = thermal stabilisation; K562 lysate, 10 uM; active = over 0.2 and 3.5 SD of the protein, either way, in both replicates (recomputed)
erlotinib = compound: C#Cc1cccc(Nc2ncnc3cc(OCCOC)c(OCCOC)cc23)c1 [erlotinib]
How it was run: (§1)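 Log-two fold change in thermal stability relative to solvent controls is reported from duplicates. For each sample, crude K562 extract from dounce-homogenised pellets in PBS pH 7.4 with 1 mM MgCl2, at 1 mg/mL protein, was treated with 10 μM compound for 30 min. Aliquots heated for 3 min across 48°C-58°C were pooled, brought to 0.5% NP-40 at 4°C and cleared at 21,000xg for 90 min. The supernatant was quantified by TMTpro 16plex LC-MS/MS with channel sums equalised.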

[1] = compound: C/C(=N\NC(=O)C1=CC(=CC=C1)S(=O)(=O)N2CCOCC2)/C3=C(C=CC(=C3)Cl)O
How it was run: as §1

[2] = compound: C1=CC(=CC=C1C2=NC3=C(N2)C=C(C=C3)C(=O)N)OC4=CC=C(C=C4)Cl
How it was run: as §1

[3] = compound: C1=CC2=C(C=CC(=C2)/C=C\3/C(=O)NC(=NCC4=CC=CS4)S3)N=C1
How it was run: as §1

[4] = compound: C1=CC2=NC=CN=C2C=C1/C=C/3\C(=O)NC(=O)S3
How it was run: as §1

[5] = compound: C1=CC=C(C=C1)C2=NC(=C(N2)C3=CC=NC=C3)C4=CC(=C(C=C4)Cl)O
How it was run: as §1

[6] = compound: C1=CC=C2C(=C1)C3=NNC4=CC=CC(=C43)C2=O
How it was run: as §1

[7] = compound: C1CCN(C1)C(=O)NC2=CC=CC(=C2)NC3=NC=C(C(=N3)NCCC4=CN=CN4)Br
How it was run: as §1

[8] = compound: C1CN(CCC1(CC2=CC=C(C=C2)Cl)N)C3=NC=NC4=C3C=CN4
How it was run: as §1

IRAK-1-4 Inhibitor I = compound: C1COCCN1CCN2C3=CC=CC=C3N=C2NC(=O)C4=CC(=CC=C4)[N+](=O)[O-] [IRAK-1-4 Inhibitor I]
How it was run: as §1

ibrutinib = compound: C=CC(=O)N1CCC[C@@H](n2nc(-c3ccc(Oc4ccccc4)cc3)c3c(N)ncnc32)C1 [ibrutinib]
How it was run: as §1

[9] = compound: CC(=O)c1cnc2ccc(-c3cc(Cl)c(O)c(Cl)c3)nc2c1N[C@H]1CC[C@H](CN(C)C)CC1
How it was run: as §1

ralimetinib = compound: CC(C)(C)Cn1c(N)nc2ccc(-c3[nH]c(C(C)(C)C)nc3-c3ccc(F)cc3)nc21 [ralimetinib]
How it was run: as §1

[10] = compound: CC(C)(O)CC(=O)NCCn1ccc2ncnc(Nc3ccc(Oc4cccc(C(F)(F)F)c4)c(Cl)c3)c21
How it was run: as §1

[11] = compound: CC(C)C1=C2N=C(C=C(N2N=C1)NCC3=CC=CC=C3)NCCCCCCN
How it was run: as §1

[12] = compound: CC1=C(C(CC(=O)N1)C2=CC=C(C=C2)C(F)(F)F)C(=O)NC3=C(C=C4C(=C3)C=NN4)F
How it was run: as §1

[13] = compound: CC1=C(C2=C(C=C1)C(=O)C3=CC=CC=C3N2CCCN)C
How it was run: as §1

[14] = compound: CC1=C(C=C(C=C1)NC(=O)C2=CC(=CC=C2)C(C)(C)C#N)NC3=CC4=C(C=C3)N=CN(C4=O)C
How it was run: as §1

[15] = compound: CC1=C(C=C(C=C1)NC(=O)C2=CC(=CC=C2)N(C)C)NC(=O)C3=CC=C(C=C3)O
How it was run: as §1

[16] = compound: CC1=CC=C(C=C1)SC2=C3C=C(SC3=CN=C2)C(=O)N
How it was run: as §1

Chain of UniProt Q5VU43 (Q5VU43 whole entry, looked up): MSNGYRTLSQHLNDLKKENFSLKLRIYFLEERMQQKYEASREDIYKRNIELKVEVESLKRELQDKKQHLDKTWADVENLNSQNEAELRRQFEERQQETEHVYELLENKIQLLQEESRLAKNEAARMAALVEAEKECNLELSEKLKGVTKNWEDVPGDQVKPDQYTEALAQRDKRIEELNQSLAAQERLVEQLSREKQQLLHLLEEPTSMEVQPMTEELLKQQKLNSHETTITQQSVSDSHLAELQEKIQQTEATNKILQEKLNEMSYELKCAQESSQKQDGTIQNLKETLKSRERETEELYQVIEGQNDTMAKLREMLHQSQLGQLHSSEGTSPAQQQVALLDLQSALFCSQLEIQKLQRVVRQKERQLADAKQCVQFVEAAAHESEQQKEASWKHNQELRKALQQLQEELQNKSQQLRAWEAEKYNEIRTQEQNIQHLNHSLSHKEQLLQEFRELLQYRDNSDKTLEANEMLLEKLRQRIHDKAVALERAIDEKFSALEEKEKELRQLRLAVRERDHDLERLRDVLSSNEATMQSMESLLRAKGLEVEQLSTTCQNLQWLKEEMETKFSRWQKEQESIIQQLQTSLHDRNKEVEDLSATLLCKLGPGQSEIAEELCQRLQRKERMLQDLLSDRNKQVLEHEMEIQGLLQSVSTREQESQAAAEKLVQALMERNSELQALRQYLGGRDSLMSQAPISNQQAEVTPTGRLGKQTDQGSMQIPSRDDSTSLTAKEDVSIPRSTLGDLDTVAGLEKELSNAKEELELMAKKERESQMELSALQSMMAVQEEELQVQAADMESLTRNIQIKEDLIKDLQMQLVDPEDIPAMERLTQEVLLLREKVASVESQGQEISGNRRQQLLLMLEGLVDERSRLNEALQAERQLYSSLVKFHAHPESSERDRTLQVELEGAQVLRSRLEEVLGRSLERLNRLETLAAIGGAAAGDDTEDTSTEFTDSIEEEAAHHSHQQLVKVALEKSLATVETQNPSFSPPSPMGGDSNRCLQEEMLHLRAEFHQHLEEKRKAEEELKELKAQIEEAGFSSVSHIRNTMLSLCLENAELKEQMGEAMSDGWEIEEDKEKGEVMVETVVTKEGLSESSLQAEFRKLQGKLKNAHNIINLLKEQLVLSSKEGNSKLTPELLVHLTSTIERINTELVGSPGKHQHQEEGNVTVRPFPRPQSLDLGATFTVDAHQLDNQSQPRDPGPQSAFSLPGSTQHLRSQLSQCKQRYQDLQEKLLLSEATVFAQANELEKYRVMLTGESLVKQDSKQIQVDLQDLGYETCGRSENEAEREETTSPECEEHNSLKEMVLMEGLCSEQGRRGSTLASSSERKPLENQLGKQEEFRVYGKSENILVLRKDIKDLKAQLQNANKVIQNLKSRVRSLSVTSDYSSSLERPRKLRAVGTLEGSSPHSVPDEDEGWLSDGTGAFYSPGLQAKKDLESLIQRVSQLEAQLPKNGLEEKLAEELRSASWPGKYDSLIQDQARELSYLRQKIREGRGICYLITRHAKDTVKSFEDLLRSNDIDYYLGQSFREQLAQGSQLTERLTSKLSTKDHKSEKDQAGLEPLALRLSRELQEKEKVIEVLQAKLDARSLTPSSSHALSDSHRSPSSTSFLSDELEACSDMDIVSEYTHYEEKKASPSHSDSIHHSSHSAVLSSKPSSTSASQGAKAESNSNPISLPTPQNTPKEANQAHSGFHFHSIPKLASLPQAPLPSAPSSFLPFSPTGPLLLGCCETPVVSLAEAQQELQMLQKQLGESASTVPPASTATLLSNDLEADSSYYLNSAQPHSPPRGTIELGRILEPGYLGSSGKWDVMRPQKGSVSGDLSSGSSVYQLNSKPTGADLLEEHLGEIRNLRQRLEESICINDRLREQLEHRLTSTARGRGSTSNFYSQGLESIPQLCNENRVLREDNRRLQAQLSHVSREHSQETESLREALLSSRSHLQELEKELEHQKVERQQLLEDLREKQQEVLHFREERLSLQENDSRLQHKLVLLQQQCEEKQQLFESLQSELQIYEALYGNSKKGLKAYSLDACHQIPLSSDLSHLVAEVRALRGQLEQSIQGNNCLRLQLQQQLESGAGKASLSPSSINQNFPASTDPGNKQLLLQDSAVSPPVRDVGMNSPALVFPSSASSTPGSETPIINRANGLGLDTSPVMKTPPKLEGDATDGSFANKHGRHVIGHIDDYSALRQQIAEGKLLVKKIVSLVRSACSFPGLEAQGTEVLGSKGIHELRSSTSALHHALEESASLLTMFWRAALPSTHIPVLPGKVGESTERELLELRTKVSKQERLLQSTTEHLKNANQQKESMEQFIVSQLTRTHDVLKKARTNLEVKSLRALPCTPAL
Chain of UniProt Q9UHV9 (Q9UHV9 whole entry, looked up): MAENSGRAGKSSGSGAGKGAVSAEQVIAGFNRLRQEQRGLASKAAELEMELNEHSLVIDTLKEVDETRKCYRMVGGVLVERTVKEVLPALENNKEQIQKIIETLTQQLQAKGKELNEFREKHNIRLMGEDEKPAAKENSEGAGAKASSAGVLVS
Chain of UniProt P27986 (P27986 whole entry, looked up): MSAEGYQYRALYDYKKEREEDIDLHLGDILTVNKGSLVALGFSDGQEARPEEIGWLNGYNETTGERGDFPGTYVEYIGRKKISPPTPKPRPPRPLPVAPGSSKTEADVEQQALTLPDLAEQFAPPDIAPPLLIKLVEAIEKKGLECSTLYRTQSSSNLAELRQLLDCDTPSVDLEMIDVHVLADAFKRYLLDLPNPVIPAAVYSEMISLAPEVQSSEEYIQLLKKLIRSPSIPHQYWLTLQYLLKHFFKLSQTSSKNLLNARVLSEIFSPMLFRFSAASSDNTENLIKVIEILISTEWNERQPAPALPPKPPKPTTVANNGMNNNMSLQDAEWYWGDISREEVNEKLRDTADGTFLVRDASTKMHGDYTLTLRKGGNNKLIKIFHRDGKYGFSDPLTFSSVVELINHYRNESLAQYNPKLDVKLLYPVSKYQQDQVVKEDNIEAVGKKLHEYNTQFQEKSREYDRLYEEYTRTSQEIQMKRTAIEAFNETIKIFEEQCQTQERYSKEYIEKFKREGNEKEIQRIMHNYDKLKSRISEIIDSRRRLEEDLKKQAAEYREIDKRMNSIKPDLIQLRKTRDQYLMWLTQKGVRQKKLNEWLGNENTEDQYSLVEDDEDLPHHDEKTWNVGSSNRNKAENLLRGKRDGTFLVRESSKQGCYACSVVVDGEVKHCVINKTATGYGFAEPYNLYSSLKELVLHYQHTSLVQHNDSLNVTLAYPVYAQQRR
Chain of UniProt Q5JRX3 (Q5JRX3 whole entry, looked up): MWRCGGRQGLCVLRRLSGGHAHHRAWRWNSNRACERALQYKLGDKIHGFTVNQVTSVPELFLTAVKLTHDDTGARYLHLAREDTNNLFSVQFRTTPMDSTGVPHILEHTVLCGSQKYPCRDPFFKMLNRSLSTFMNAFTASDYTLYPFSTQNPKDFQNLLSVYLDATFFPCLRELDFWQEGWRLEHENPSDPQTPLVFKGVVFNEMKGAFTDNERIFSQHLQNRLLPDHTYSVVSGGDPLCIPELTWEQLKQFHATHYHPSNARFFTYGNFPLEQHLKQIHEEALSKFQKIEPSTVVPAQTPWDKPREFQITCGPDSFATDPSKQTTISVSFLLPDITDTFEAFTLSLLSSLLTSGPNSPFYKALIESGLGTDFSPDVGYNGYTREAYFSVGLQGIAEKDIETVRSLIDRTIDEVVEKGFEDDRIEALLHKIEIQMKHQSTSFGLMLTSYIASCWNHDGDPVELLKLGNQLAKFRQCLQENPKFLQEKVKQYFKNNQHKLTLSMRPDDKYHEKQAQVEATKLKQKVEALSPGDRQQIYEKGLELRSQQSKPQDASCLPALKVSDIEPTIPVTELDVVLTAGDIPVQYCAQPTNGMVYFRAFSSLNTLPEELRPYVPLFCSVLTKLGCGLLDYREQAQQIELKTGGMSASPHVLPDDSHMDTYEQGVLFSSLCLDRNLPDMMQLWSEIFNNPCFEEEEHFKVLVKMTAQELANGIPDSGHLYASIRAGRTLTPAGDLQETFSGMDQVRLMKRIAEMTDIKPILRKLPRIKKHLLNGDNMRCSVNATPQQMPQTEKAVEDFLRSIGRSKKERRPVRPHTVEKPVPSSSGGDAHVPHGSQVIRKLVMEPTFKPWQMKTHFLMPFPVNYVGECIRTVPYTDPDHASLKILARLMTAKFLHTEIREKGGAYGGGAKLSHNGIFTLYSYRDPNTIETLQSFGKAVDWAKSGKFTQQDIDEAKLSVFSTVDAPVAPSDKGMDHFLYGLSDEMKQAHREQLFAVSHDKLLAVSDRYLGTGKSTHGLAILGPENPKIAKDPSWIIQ
Chain of UniProt Q9BUL8 (Q9BUL8 whole entry, looked up): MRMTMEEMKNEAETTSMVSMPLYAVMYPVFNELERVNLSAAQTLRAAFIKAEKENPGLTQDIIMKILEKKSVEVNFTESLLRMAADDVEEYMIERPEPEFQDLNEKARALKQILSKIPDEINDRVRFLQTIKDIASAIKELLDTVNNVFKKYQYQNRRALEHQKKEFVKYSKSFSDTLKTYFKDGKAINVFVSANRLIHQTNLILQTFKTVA
Chain of UniProt P31323 (P31323 whole entry, looked up): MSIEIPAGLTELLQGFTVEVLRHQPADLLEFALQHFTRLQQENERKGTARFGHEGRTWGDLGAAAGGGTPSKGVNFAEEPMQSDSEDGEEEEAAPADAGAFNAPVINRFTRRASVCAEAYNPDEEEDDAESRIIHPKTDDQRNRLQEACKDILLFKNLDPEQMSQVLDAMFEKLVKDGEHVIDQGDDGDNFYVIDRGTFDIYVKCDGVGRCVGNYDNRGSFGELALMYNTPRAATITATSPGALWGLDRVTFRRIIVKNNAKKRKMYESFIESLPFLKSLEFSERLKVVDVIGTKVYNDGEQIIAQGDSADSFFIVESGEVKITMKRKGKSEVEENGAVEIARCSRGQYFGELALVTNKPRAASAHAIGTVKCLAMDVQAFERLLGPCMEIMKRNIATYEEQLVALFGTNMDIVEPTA

Row | Target | log2 fold change (erlotinib) | log2 fold change [1] | log2 fold change [2] | log2 fold change [3] | log2 fold change [4] | log2 fold change [5] | log2 fold change [6] | log2 fold change [7] | log2 fold change [8] | log2 fold change (IRAK-1-4 Inhibitor I) | log2 fold change (ibrutinib) | log2 fold change [9] | log2 fold change (ralimetinib) | log2 fold change [10] | log2 fold change [11] | log2 fold change [12] | log2 fold change [13] | log2 fold change [14] | log2 fold change [15] | log2 fold change [16]
1 | PRKRA (UniProt O75569) | 0.016 | -0.1 | -0.061 | -0.01 | 0.08 | 0.012 | -0.012 | -0.074 | 0.018 | 0.033 | -0.043 | -0.01 | 0.035 | 0.011 | 0.013 | 0.045 | -0.038 | 0.002 | 0.056 | 0.019
2 | PFDN2 (UniProt Q9UHV9) | -0.055 | -0.003 | -0.038 | 0.006 | 0 | -0.027 | 0.071 | 0.043 | -0.026 | -0.015 | 0.103 | 0.006 | 0.08 | 0.08 | 0.005 | 0.016 | 0.034 | -0.017 | -0.033 | -0.022
3 | PXMP4 (UniProt Q9Y6I8) | 0.024 | 0.068 | 0.084 | -0.053 | 0.013 | 0.053 | -0.038 | 0.043 | 0.022 | 0.016 | -0.022 | 0 | 0.012 | -0.076 | -0.18 | -0.008 | 0.066 | 0.234 | -0.007 | 0.023
4 | PDCD10 (UniProt Q9BUL8) | -0.029 | -0.001 | -0.009 | -0.049 | -0.028 | -0.007 | 0.087 | 0.035 | -0.025 | -0.012 | 0.001 | 0.062 | 0 | -0.006 | -0.008 | -0.02 | 0.016 | 0.021 | -0.02 | -0.02
5 | PYCR2 (UniProt Q96C36) | -0.013 | 0.014 | 0.011 | -0.005 | -0.013 | 0.003 | -0.04 | 0.007 | 0.01 | 0.031 | 0.012 | 0.002 | -0.007 | -0.032 | -0.007 | -0.026 | 0.001 | 0.013 | -0.017 | -0.016
6 | PTPN1 (UniProt P18031) | -0.007 | 0.065 | -0.015 | 0.025 | -0.011 | -0.005 | -0.019 | 0.027 | -0.017 | 0.024 | -0.003 | -0.024 | 0.018 | 0.024 | 0.006 | -0.005 | -0.002 | 0.006 | 0.049 | 0.016
7 | POLR3E (UniProt Q9NVU0) | 0.003 | 0.003 | -0.007 | 0.017 | 0.005 | 0.006 | -0.001 | -0.03 | -0.007 | -0.016 | 0.02 | 0.018 | 0.043 | -0.006 | 0.029 | 0.025 | -0.021 | -0.004 | 0.003 | 0.007
8 | PFKFB2 (UniProt O60825) | -0.007 | -0.012 | 0.03 | -0.004 | 0.005 | -0.02 | 0.02 | -0.004 | 0.002 | -0.001 | -0.007 | -0.014 | 0.035 | -0.017 | -0.016 | 0.006 | -0.001 | -0.013 | -0.011 | -0.001
9 | PIP4K2B (UniProt P78356) | 0.038 | -0.193 | -0.021 | 0.012 | 0.096 | 0.067 | 0.013 | 0.032 | -0.02 | -0.019 | -0.002 | 0.043 | 0.016 | 0.023 | -0.032 | -0.043 | -0.022 | 0.087 | -0.044 | -0.031
10 | PDE4DIP isoform 4 (UniProt Q5VU43) | 0.002 | -0.026 | 0.017 | 0.004 | -0.004 | 0 | -0.111 | -0.009 | 0.055 | 0.024 | 0.249 | -0.021 | 0.02 | -0.03 | -0.061 | -0.032 | 0.006 | 0.054 | -0.033 | 0.017
11 | PLEKHA5 isoform 6 (UniProt Q9HAU0) | -0.007 | -0.021 | 0.016 | -0.058 | 0.087 | -0.021 | -0.007 | -0.002 | -0.04 | 0.019 | 0.075 | 0.003 | -0.004 | -0.001 | 0.069 | -0.013 | -0.033 | 0.028 | 0.022 | -0.036
12 | PIK3R1 (UniProt P27986) | -0.027 | -0.4 | 0.008 | 0.069 | 0.348 (active) | 0.076 | 0.089 | -0.015 | 0 | 0.1 | -0.018 | 0.302 | -0.003 | -0.06 | -0.008 | -0.006 | 0.027 | -0.013 | -0.006 | 0.019
13 | PRPF38A (UniProt Q8NAV1) | -0.012 | -0.016 | 0.049 | -0.025 | 0.044 | 0.05 | 0.042 | 0.005 | -0.018 | 0.057 | 0 | -0.001 | 0.01 | -0.011 | 0.054 | 0.027 | -0.128 | 0.094 | -0.075 | 0.018
14 | PIGO (UniProt Q8TEQ8) | 0.179 | -0.423 | -0.266 | 0.242 | 0.132 | 0.001 | -0.285 | -0.001 | 0.117 | 0.114 | 0.093 | 0.016 | -0.039 | -0.013 | -0.068 | -0.041 | -0.05 | -0.1 | -0.047 | -0.158
15 | PRKAR2B (UniProt P31323) | 0 | 0.066 | -0.022 | -0.025 | 0.018 | -0.03 | -0.116 | -0.16 | -0.131 | -0.016 | -0.017 | 0.008 | 0.007 | -0.01 | 0.022 | 0.015 | -0.004 | 0.027 | 0.031 | 0.03
16 | PITRM1 isoform 2 (UniProt Q5JRX3) | -0.035 | 0.011 | 0.077 | 0.04 | -0.037 | -0.025 | 0.009 | 0.016 | 0.024 | -0.015 | 0.007 | -0.004 | 0.134 | -0.009 | -0.019 | 0.001 | -0.021 | -0.001 | -0.005 | 0.012
